Screening results (PubChem)
Most compounds without a hit are left out; they make up all but 6.7% or so of the library.
C diff growth = inhibitors of Clostridium difficile growth | growth activity, negative = inhibition, % at 16 µg/mL (by protocol) | 0.25% of 86,000 active | Clostridium difficile clinical isolate growth, OD600, 24 h; stronger effect = lower value;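 active = mean growth activity at or below -80% and every replicate also at or below -80%; inconclusive = mean at or below -80% but some replicate above -80%; inactive = mean growth activity above -80%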
Pf Dd2 growth = blocks growth of Plasmodium falciparum Dd2 parasites; P. falciparum Dd2 growth, SYBR Green, 72 h; stronger effect = lower value; 2.3% of 94,000 active; activity change, % at 10 µM; in the data active = activity change below about -80%; inconclusive = no clear call, values can overlap the other calls
T cruzi growth-1 = inhibitors of T. cruzi proliferation; T. cruzi beta-gal in NIH3T3, GalScreen luminescence, 90 h; inhibition, % at 8.34 µM; 5.9% of 77,000 active;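 active = mean inhibition above about 93%, with at least 55% of replicates each passing it, limit read from the data, passing the limit was not always enough; inconclusive = only one of those two conditions holds; inactive = neither condition holds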
T cruzi growth-2 = inhibitors of T. cruzi proliferation; shares compounds with T cruzi growth-1; T. cruzi beta-gal in NIH3T3, GalScreen luminescence, 90 h; inhibition, % at 8.35 µM; 72% of 5,600 active;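 active = mean replicate inhibition above about 95% and at least 55% of replicates individually reaching it, limit read from the data; inconclusive = only one of the two criteria is met; inactive = neither criterion is met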
T cruzi growth-3 = blocks T. cruzi growth in NIH3T3 host cells | shares compounds with T cruzi growth-1 | T. cruzi beta-gal in NIH3T3, GalScreen luminescence, 90 h | inhibition, % at 2.09 µM | 21% of 5,600 active | AID 651740;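 active = mean inhibition above about 95%, with at least 55% of replicates also reaching it, limit read from the data; inconclusive = meets just one of the two conditions; inactive = meets neither condition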
3T3 cytotox = cytotoxicity in mouse NIH/3T3 fibroblasts. cytotoxicity (signal decrease), % at 8.35 µM. 14% of 5,600 active. NIH/3T3 viability, CellTiter-Glo ATP luminescence, 90 h. shares compounds with T cruzi growth-1;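 active = mean signal decrease across replicates above about 35% based on untreated-well scatter, with enough replicates individually passing, limit read from the data; inconclusive = no rule stated though some were filed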
3T3 cytotox 2 = kills mouse NIH/3T3 fibroblasts | shares compounds with T cruzi growth-1 | NIH/3T3 viability, CellTiter-Glo ATP luminescence, 90 h | inhibition, % at 24.9 µM | 56% of 5,600 active;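 active = mean loss of cell viability signal at or above a set limit, and enough replicates individually reaching it; inconclusive = meets only the mean limit or only the replicate share; inactive = meets neither condition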
Numbers stand for hits; . = inactive; ? = inconclusive; / = no result shown; ! = a repeat was not active.

SMILES	C diff growth	Pf Dd2 growth	T cruzi growth-1	T cruzi growth-2	T cruzi growth-3	3T3 cytotox	3T3 cytotox 2
C[C@@H]1CN([C@@H](C)CO)C(=O)c2cc(NC(=O)CCC(F)(F)F)ccc2O[C@H]1CN(C)CC1CC1	.	.	.	/	/	/	/
CC(C)C#Cc1cnc2c(c1)C(=O)N([C@H](C)CO)C[C@@H](C)[C@H](CN(C)C(=O)C1CCC1)O2	.	/	.	/	/	/	/
O=C(C[C@@H]1C=C[C@@H](NC(=O)C2CCOCC2)[C@@H](CO)O1)Nc1nccs1	.	.	/	/	/	/	/
C[C@@H]1CN([C@H](C)CO)S(=O)(=O)c2ccc(Br)cc2O[C@H]1CN(C)C(=O)C1CCCCC1	.	.	100!	.	.	.	48
C/C=C/c1ccc([C@@H]2[C@@H](CN(CC)C(=O)CC)N(C(=O)C3CCC3)[C@H]2CO)cc1	.	.	.	/	/	/	/
O=C(C[C@@H]1CC[C@@H]2[C@H](COC[C@@H](O)CN2Cc2ccc3c(c2)OCO3)O1)N1CCOCC1	/	.	.	/	/	/	/
Cc1noc(C)c1S(=O)(=O)N(C)C[C@H]1OCCCC[C@H](C)Oc2ccc(NS(=O)(=O)c3ccccc3)cc2C(=O)N([C@H](C)CO)C[C@H]1C	.	.	/	/	/	/	/
Cc1noc(C)c1NC(=O)N1C[C@H](O)COC[C@H]2O[C@@H](CC(=O)NCC3CC3)CC[C@@H]21	.	/	.	/	/	/	/
COc1ccc2c3c(n(C)c2c1)[C@@H](CO)N(CC1CCOCC1)CC31CN(C(C)=O)C1	.	.	/	/	/	/	/
COc1ccc(-c2ccc3c(c2)O[C@H](CN(C)Cc2cccnc2)[C@@H](C)CN([C@H](C)CO)S3(=O)=O)cc1	.	.	/	/	/	/	/
C[C@H]1CN([C@@H](C)CO)C(=O)c2cc(C#CC3CCCCC3)cnc2O[C@H]1CN(C)S(=O)(=O)c1cccc(F)c1	.	.	/	/	/	/	/
C[C@H](CO)N1C[C@H](C)[C@@H](CN(C)C(=O)NC2CCCCC2)Oc2ccc(NC(=O)CCC(F)(F)F)cc2CC1=O	.	.	.	/	/	/	/
COc1ccc(CNC(=O)N(C)C[C@H]2OCc3ccccc3-c3c(n(C)c4ccccc34)C(=O)N([C@@H](C)CO)C[C@@H]2C)cc1	.	.	.	/	/	/	/
C/C=C/c1cnc2c(c1)C(=O)N([C@H](C)CO)C[C@@H](C)[C@H](CN(C)C(=O)C1CC1)O2	.	.	.	/	/	/	/
C[C@H]1CCCCO[C@@H](CN(C)C(=O)Nc2ccc(F)cc2)[C@@H](C)CN([C@@H](C)CO)C(=O)c2cc(NC(=O)Cc3ccccc3)ccc2O1	.	.	113.2	.	.	.	.
C[C@@H]1CCCCO[C@@H](CN(C)C(=O)C2CCCCC2)[C@H](C)CN([C@H](C)CO)C(=O)c2cc(NC(=O)Nc3ccc(C(F)(F)F)cc3)ccc2O1	.	.	.	/	/	/	/
COc1ccc(S(=O)(=O)Nc2ccc3c(c2)C(=O)N([C@@H](C)CO)C[C@H](C)[C@H](CN(C)C(=O)Nc2ccc(C(F)(F)F)cc2)OCCCC[C@H](C)O3)cc1	.	.	.	/	/	/	/
C[C@H](CO)N1C[C@H](C)[C@H](CN(C)C(=O)C2CCCCC2)OCCCC[C@H](C)Oc2ccc(N(C)C)cc2C1=O	.	.	100	.	.	.	.
COc1ccc(CN(C)C[C@@H]2Oc3ccc(NC(=O)NC(C)C)cc3C(=O)N([C@H](C)CO)C[C@@H]2C)cc1	.	.	.	/	/	/	/
C[C@H](CO)N1C[C@H](C)[C@H](CN(C)Cc2ccc(C(=O)O)cc2)Oc2c(NS(=O)(=O)c3cn(C)cn3)cccc2C1=O	.	.	?	.	.	.	.
C[C@@H]1CN([C@@H](C)CO)S(=O)(=O)c2ccc(C#Cc3ccc(F)cc3)cc2O[C@@H]1CN(C)C(=O)NC1CCCC1	.	.	115	101	.	.	74
Cc1ccc(S(=O)(=O)N(C)C[C@@H]2OCCCC[C@@H](C)Oc3ccc(NC(=O)Nc4ccccc4)cc3C(=O)N([C@H](C)CO)C[C@H]2C)cc1	.	-84.8	109.0	109.3	108.2	.	.
COc1ccc(S(=O)(=O)N(C)C[C@@H]2Oc3ncc(C#Cc4ccccc4)cc3C(=O)N([C@H](C)CO)C[C@@H]2C)cc1	.	.	109	101	.	.	63
CCCC#Cc1ccc2c(c1)O[C@H](CN(C)C(=O)C1CCCCC1)[C@@H](C)CN([C@@H](C)CO)S2(=O)=O	.	.	95	.	100	.	104
C/C=C/c1ccc2c(c1)O[C@@H](CN(C)C(=O)c1ccc(F)cc1)[C@H](C)CN([C@H](C)CO)S2(=O)=O	/	.	/	/	/	/	/
SMILES	C diff growth	Pf Dd2 growth	T cruzi growth-1	T cruzi growth-2	T cruzi growth-3	3T3 cytotox	3T3 cytotox 2
C[C@H]1CCCCO[C@@H](CN(C)C(=O)C2CCCCC2)[C@@H](C)CN([C@@H](C)CO)C(=O)c2cc(NC(=O)Nc3ccc(F)cc3)ccc2O1	.	-85	?	111	.	.	.
C[C@H]1CN([C@@H](C)CO)C(=O)c2cccc(NC(=O)CCCCCC(=O)Nc3ccccc3N)c2O[C@H]1CN(C)S(=O)(=O)c1ccc(Cl)cc1	.	-89.9	100.6	106.3	.	.	.
COc1ccc2c3c(n(C)c2c1)[C@H](CO)NCC31CCN(C(C)=O)CC1	.	.	/	/	/	/	/
CCCN(C)C[C@@H]1Oc2cc(-c3cncnc3)ccc2S(=O)(=O)N([C@@H](C)CO)C[C@@H]1C	.	.	/	/	/	/	/
COc1ccc(S(=O)(=O)Nc2ccc3c(c2)C(=O)N([C@@H](C)CO)C[C@H](C)[C@@H](CN(C)C(=O)Nc2ccc(C(F)(F)F)cc2)OCCCC[C@H](C)O3)cc1	.	.	.	/	/	/	/
COc1ccc2c3c(n(C)c2c1)[C@@H](CO)N(C(=O)NC1CCCC1)CC31CN(C)C1	.	.	/	/	/	/	/
C[C@@H]1CN([C@@H](C)CO)C(=O)Cc2cc(NC(=O)Cc3cn(C)c4ccccc34)ccc2O[C@H]1CN(C)S(=O)(=O)c1ccc(Cl)cc1	/	?	.	/	/	/	/
C[C@@H]1CN([C@H](C)CO)C(=O)c2cc(NC(=O)NC3CCCCC3)ccc2O[C@@H](C)CCCCO[C@H]1CN(C)C(=O)Nc1ccc(F)cc1	.	.	/	/	/	/	/
C[C@H](CO)N1C[C@H](C)[C@@H](CN(C)S(=O)(=O)c2ccc(F)cc2)OCCCC[C@H](C)Oc2ccc(NC(=O)Nc3cccc4ccccc34)cc2C1=O	.	.	.	/	/	/	/
COc1cccc(S(=O)(=O)N(C)C[C@@H]2Oc3ncc(C#CCC(C)C)cc3C(=O)N([C@@H](C)CO)C[C@@H]2C)c1	.	.	.	/	/	/	/
C[C@H]1CN([C@@H](C)CO)C(=O)c2cc(C#Cc3ccccc3F)cnc2O[C@@H]1CN(C)C(=O)Cc1ccncc1	.	.	95.2	?	.	.	.
CCCNC(=O)Nc1ccc2c(c1)OC[C@H](C)N(C(=O)C1CCCCC1)C[C@H](C)[C@@H](OC)CN(C)C2=O	.	.	/	/	/	/	/
C[C@H]1CCCCO[C@H](CN(C)S(=O)(=O)c2cn(C)cn2)[C@@H](C)CN([C@@H](C)CO)C(=O)c2cc(NS(=O)(=O)c3ccc(Cl)cc3)ccc2O1	.	.	.	/	/	/	/
C[C@H](CO)N1C[C@H](C)[C@H](CN(C)Cc2cncnc2)Oc2cc(-c3cccnc3)ccc2S1(=O)=O	.	.	.	/	/	/	/
